# Shown are actives, neighbours in structure and some others; about 3.2% of the full set was active somewhere.
# Tau fluor counter = counter-screen for tau fibril formation inhibitors. AID 1463. 280,000 compounds, 0.93% hits. tau K18 P301L Alexa594 fluorescence, heparin fibrillization. Potency, µM (top dose mostly 57.7 µM), for inactives: at the top dose activity change, negative = decrease; also: potency is read from the fitted curve at half-maximal effect; % is scaled to controls: 0 for no effect and ±100 for the full control effect; nearly all actives have a fitted effect of over 55% in size
#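 Human K18 P301L tau (15 uM unlabeled plus 0.24 uM Alexa 594-labeled, final) in 100 mM sodium acetate pH 7 was mixed with compound and 20 uM heparin and incubated 6 hr at 37 C.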
# KDM4E inh = inhibitors of human JMJD2E histone demethylase; 230,000 compounds, 1.6% hits; JMJD2E catalytic domain, FDH-coupled NADH fluorescence (FDH is formaldehyde dehydrogenase); Potency, µM (doses to about 57.1 µM), inactives show at the top dose activity change, negative = inhibition, most hits filed as inhibitors; AID 2147; active = well fitted inhibition curve with a large enough effect, not every such curve was filed as active; inconclusive = small, poorly fitted or top-dose-only effect, or another doubt; inactive = no such curve, though single readings can be large or run the other way;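 also: potency is read from the fitted curve at half-maximal effect; 0% = wells with enzyme and -100% = buffer wells without enzyme; nearly all actives have a fitted effect of over 50% in size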
# Tau ThT inhib = tau fibrillization inhibition (ThT binding); AID 1460; P10636; 270,000 compounds, 2.1% hits; Potency, µM (series often up to 57.4 µM), for the others: at the highest dose activity, negative = inhibition, usual class: inhibitors; recombinant tau K18 P301L, heparin-induced fibrillization, ThT fluorescence; also: potency is read from the fitted curve at half-maximal effect; % is scaled to controls: 0 for no effect and ±100 for the full control effect; nearly all actives have a fitted effect of over 55% in size
#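 Using a mix of unlabeled (15 uM) and Alexa 594-labeled (0.24 uM) tau K18 P301L, heparin-triggered fibrillization over 6 hr at 37 C was scored by ThT fluorescence.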
# Lamin A splicing = modulators of lamin A splicing. HeLa LMNA splicing GFP/RFP minigene ratio, 48 h. Potency, µM (titrated, usually from 46.1 µM), for inactives: top-dose ratio change, negative = inhibition, hits mostly inhibitors. 200,000 compounds, 0.01% hits; active = well fitted inhibition curve with a large enough effect in the signal ratio, with a control signal flat, not every such curve was filed as active; inconclusive = small, poorly fitted or top-dose-only effect, or effect the other way, or a change in a side signal; the % refers to the signal ratio; also: potency is read from the fitted curve at half-maximal effect; % is scaled to controls: 0 for no effect and ±100 for the full control effect
#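 Read-out is the ratio of GFP to DsRed2 object intensity, acquired by 488 nm laser-scanning cytometry on HeLa lamin A-EGFP minigene reporter cells. Compound incubation 48 hrs at 37 °C in Opti-MEM with 2% FBS; DMSO 0.5% final.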
# CBFb RUNX1 block = blocks binding between human CBF-beta and RUNX1; 230,000 tested, under 10 active; Q01196+Q13951; Potency, µM (titrated, usually from 59.8 µM), for the others: at the top dose activity, negative = inhibition, hits mostly inhibitors; AID 1477; AlphaScreen CBFb-His/RUNX1-biotin binding, biochemical; also: % of control where 0% means no effect
# Target sequence (Q01196 whole entry, looked up): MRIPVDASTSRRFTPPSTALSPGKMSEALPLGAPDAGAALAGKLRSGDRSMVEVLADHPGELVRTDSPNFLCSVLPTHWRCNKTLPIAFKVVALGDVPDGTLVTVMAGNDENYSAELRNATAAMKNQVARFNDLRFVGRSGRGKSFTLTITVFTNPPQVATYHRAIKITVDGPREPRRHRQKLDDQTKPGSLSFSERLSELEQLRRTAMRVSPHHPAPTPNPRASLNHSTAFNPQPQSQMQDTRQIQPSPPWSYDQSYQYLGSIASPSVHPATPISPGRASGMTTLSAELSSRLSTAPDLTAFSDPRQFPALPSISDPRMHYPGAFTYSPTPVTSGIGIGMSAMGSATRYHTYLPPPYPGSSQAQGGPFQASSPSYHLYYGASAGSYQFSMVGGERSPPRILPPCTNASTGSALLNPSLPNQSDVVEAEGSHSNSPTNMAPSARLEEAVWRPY
# Target sequence (Q13951 whole entry, looked up): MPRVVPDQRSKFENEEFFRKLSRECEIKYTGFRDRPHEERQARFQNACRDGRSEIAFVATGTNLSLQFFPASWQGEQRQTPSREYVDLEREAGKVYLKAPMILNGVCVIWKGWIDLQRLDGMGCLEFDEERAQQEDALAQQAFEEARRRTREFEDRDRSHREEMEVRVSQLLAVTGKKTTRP
#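 CBF-beta (His) and RUNX1 (biotin), 30 nM each; 20 min preassociation; + compound, 15 min; + beads 50 ng each (Ni, streptavidin), 90 min; RT; AlphaScreen read.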
# Tau fibril FP = tau fibrillization inhibition (FP) | P10636 | K18 P301L tau heparin fibrillization, Alexa594 FP, 6 h | Potency, µM (top dose mostly 57.7 µM), for the others: at the top dose activity, negative = inhibition, actives largely listed as inhibitors | 280,000 compounds, 0.39% hits | AID 1468; also: potency is read from the fitted curve at half-maximal effect; % is scaled to controls: 0 for no effect and ±100 for the full control effect; nearly all actives have a fitted effect of over 55% in size
#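 Compound effects on tau fibrillization are measured by Alexa 594 fluorescence polarization (ex 555, em 632 nm). K18 P301L tau is used at 15 uM with 0.24 uM labeled tracer, and 20 uM heparin induces aggregation over 6 hr at 37 C.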
# The depositor's hits bear a star; ? = inconclusive; · = no result shown; [ ] = another dose, or the depositor's remark. Unless noted, calls follow the shape of the dose curve; as a rule, active = well fitted curve in the direction sought with a large enough effect; inconclusive = small, poorly fitted or top-dose-only effect, or another doubt; inactive = no such curve, though single readings can be large; an effect the other way counts as inactive or inconclusive.
SMILES,Tau fluor counter,KDM4E inh,Tau ThT inhib,Lamin A splicing,CBFb RUNX1 block,Tau fibril FP
CCOc1cc(N(CC)CC)ccc1/C=C(/C#N)c1nc2ccccc2[nH]1,10µM*[quencher],11.3%,?,?,-7.9%,11.0%
CN(C)c1ccc(-c2ccc3ncnc(NCc4ccccc4)c3c2)cc1,10µM*[quencher],?,?,?,·,?
CN1CCN(c2ccnc(-c3cccc(NS(C)(=O)=O)c3)n2)CC1,-7.3%,?,-4.2%,4.8%,·,1.5%
C=CCCN(C(C)C(=O)OC)S(=O)(=O)c1ccccc1Br (centres undefined),·,·,·,·,-5.1%,·
CCCn1c(-c2ccc(F)cc2)nc2c(NC3CCN(Cc4ccccc4)CC3)nc(C)nc21,-10.6%,?,-7.3%,·,-17.4%,-3.6%
COc1cccc(Nc2sc(C(=O)c3ccc(F)cc3)c(N)c2C(=O)NCc2ccc(Cl)cc2)c1,?,·,20µM*,?,·,?
Cc1ccc(-n2nnnc2C(Cl)c2nnnn2-c2ccc(C)cc2)cc1,-16.6%,-1.9%,20µM*,?,3.0%,?
Cc1ccc(S(=O)(=O)N(C(=O)c2ccncc2)c2ccc(OC(=O)c3ccncc3)c3ccccc23)cc1,?,15.8µM*,25.1µM*,?,-5.4%,?
C=CCn1c(SCC(=O)c2ccc(O)c(O)c2)nnc1-c1cccnc1,-21.5%,3.55µM*,?,·,?,-8.3%
O=C(O)CC/C(=N\Nc1ccc([N+](=O)[O-])cc1)c1ccccc1,?,-1.5%,7.94µM*,?,3.0%,14.7%
O=S1(=O)C2CC3C=CC2(CN1Cc1cccc(F)c1)O3 (centres undefined),·,·,·,·,16.0%,·
CCCc1nnc(NC(=O)c2nc(S(=O)(=O)Cc3ccc(C)cc3)ncc2Cl)s1,-20.2%,·,?,·,·,?
CCSc1sccc1C1C(C#N)=C(N)N(c2cccnc2)C2=C1C(=O)CC(C)(C)C2 (centres undefined),-4.1%,-2.9%,-10.3%,11.4%,2.1%,6.0%
COc1ccc(CNC(=O)CN2C(=O)CCCc3ccccc32)cc1,2.8%,·,3.9%,0.0%[46 µM],·,0.5%
O=C(Nc1ccc(N2CCCC2)c(Cl)c1)c1ccc([N+](=O)[O-])cc1,?,7.2%,?,-7.1%,2.5%,3.1%
Cc1cc(C)cc(OCc2cc(=O)n3cc(C)sc3n2)c1,-5.6%,·,?,·,·,-12.9%
O=C(Nc1cccc(F)c1)c1ccccc1-c1ccccc1,-10.2%,7.6%,0.8%,-6.4%,5.4%,9.7%
O=c1cc(-c2ccc(O)c(O)c2)oc2cc(O[C@@H]3O[C@H](CO)[C@@H](O)[C@H](O)[C@H]3O)cc(O)c12,·,·,·,·,1.4%,·
CSC1=NSC2=NC(=O)/C(=C\c3cccs3)C(=N)N12,-7.0%,-5.0%,14.1µM*,?,4.1%,12.3%
CCOc1cc(/C=C(\C#N)c2[nH]nc(N)c2C#N)ccc1O,?,?,14.1µM*,2.7%,-1.4%,-3.1%
CSc1cccc(NC(=O)/C=C/c2cccc(Cl)c2)c1,12.6µM*[quencher],?,18.5%,?,-4.5%,?
O=C1c2ccccc2-c2nnc(-c3ccc(O)cc3)cc21,?,2.7%,5.01µM*,·,-14.9%,15.0%
CCc1ccc2c(c1)C(=O)C(=O)N2CC(=O)Nc1ccc(NC(=O)c2ccccn2)cc1,?,2.2%,14.1µM*,?,-0.7%,-3.6%
CCOC(=O)c1c(C)oc2ncnc(Nc3ccc(F)cc3Cl)c12,-5.9%,·,1.1%,?,·,-8.3%
C[n+]1nc(Nc2cccc3ccccc23)sc1-c1ccc(C(=O)O)cc1,-16.7%,8.91µM*,?,·,-1.9%,-4.5%
CCOC(=O)c1ccc(NC(=O)CS(=O)(=O)Cc2nc(-c3ccc(C)cc3)oc2C)cc1,-19.6%,·,-3.4%,·,·,-18.1%
C=C[C@@]1(C)CC(=O)[C@]2(O)[C@@]3(C)[C@H](O)CCC(C)(C)[C@@H]3[C@H](O)[C@H](OC(C)=O)[C@@]2(C)O1,·,·,·,·,6.6%,·
COc1cc(OC)c([C@@H]2O[C@H](CO)[C@@H](O)[C@H](O)[C@H]2O)c(OC)c1,3.4%,1.2%,0.0%,·,-5.9%,12.7%
O=[N+]([O-])c1ccccc1C1Nc2cccc3cccc(c23)N1,?,?,?,-12.5%,?,-5.1%
